# Many of the other results were omitted from the sample, so hits are more common in it than they were.
# GIRK2 activator = activators of NPY4-receptor-primed GIRK2 channels, summary, cell-based, HEK293, thallium flux; G protein-activated inward rectifier potassium channel 2 (Homo sapiens), P48051; HEK293 GIRK2/NPY4 cells, thallium flux fluorescence; activation (% efficacy), % for hits at 37.5 µM; 34,000 tested, under 10 active; AID 1259324, 2017;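 active = primary screen hit, no activity in plain HEK293 cells, and in GIRK2-only cells above 5% efficacy rising with concentration; inactive = the rest, including fluorescent compounds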;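 note: efficacy is normalized control-subtracted fluorescence 15 s after thallium addition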
# Target sequence (P48051 whole entry, looked up): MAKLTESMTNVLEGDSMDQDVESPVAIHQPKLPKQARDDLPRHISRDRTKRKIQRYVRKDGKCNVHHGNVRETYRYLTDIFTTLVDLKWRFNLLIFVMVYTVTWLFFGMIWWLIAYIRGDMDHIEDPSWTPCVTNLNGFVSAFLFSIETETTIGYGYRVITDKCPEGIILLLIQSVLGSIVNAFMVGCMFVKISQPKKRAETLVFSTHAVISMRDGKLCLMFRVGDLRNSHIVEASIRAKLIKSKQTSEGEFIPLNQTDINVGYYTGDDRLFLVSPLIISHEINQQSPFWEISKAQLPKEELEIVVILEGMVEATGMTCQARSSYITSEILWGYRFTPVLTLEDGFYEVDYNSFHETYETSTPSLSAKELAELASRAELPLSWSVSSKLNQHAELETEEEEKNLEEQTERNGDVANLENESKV
# AMPAR-TARP mod = modulators of GluA2-stargazin AMPA receptor complexes, primary screen, cell-based, membrane potential dye | Voltage-dependent calcium channel gamma-2 subunit (Mus musculus) + Glutamate receptor 2 … | HEK293 GluA2+stargazin, membrane potential dye (FDSS), glutamate EC50; hits were called plate by plate, in both directions | calls only at 30 µM | actives 3.5% (n = 40,000);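 active = any of four per-well response measures lying three or more SD from its plate-wide compound average, in either direction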
# * = called active by the depositor; i = inactive; . = not tested or not shown; + = active, no number; ! = a repeat was not active.
SMILES,GIRK2 activator,AMPAR-TARP mod
CCC(=O)OCCN1C(=O)c2cccc3c(N4CCCCC4)ccc(c23)C1=O,.,+
Cc1cc(C(=O)Nc2sc3c(c2C#N)CCN(Cc2ccccc2)C3)on1,i,.
COc1cc(C(C)=O)ccc1OCC(O)CN1CCN(c2ccccc2Cl)CC1 (stereo not drawn),.,i
CC(C)c1ccc(-n2nnc(C(=O)NC3CCCCC3)c2N)cc1,i,i
COc1cccc2cc(C(=O)NCC(C)(O)CCSC)oc12 (stereo not drawn),i,i
O=C(NCc1cccc2ccccc12)N(Cc1ccccn1)Cc1ccco1,i,.
Cc1cc(C(=O)Nc2nnc(-c3cc(C)n(C)n3)o2)nn1C,i,+
COc1ccccc1OCC(=O)NCC1CCN(Cc2cccs2)CC1,i,.
CN(C)C(CNC(=O)C1CCCCC1)c1cccs1 (stereo not drawn),i,i
COc1ccc(CCNC(=O)C(=O)Nc2ccc(NC(C)=O)cc2)cc1,i,+
COC(=O)c1ccc(C(=O)NCC(c2ccccc2Cl)N(C)C)cc1 (stereo not drawn),i,i
COc1cccc(C(CNC(=O)C2(c3cccs3)CCCC2)N2CCOCC2)c1 (stereo not drawn),i,+
Cc1[nH]c(=O)nc(SCC(=O)NC2CCCC2)c1C#N,i,i
Cc1nnc(NC(=O)Cc2csc(Nc3ccccc3)n2)s1,i,+
NS(=O)(=O)c1ccc(NC(=O)CCCn2nc(-c3cccs3)ccc2=O)cc1,i,.
COc1ccc(CNC(=O)Cn2c(=O)n(CCCCC(=O)NCC(C)C)c(=O)c3ccccc32)cc1,.,i
COc1cn(CC(=O)NC2CCCCC2)c(CSc2ccccc2)cc1=O,.,+
Cc1cccc(Nc2ccc(N3CCN(C(=O)c4c(F)cccc4F)CC3)nn2)n1,i,.
CCOc1ccc(Cl)cc1S(=O)(=O)N1CCN(C)CC1,.,i
COc1ccc(OCC(=O)Nc2ccc3c(c2)N(C(=O)C(C)(C)C)CC3)cc1,i,i
Cc1cccc(Nc2ccc(N3CCN(C(=O)Cc4cccs4)CC3)nn2)n1,i,+
COc1ccc(F)cc1S(=O)(=O)N1CCCCCC1,.,i
C=CCSc1ccnc2c1c(=O)n(C)c(=O)n2C,.,+
CCC(=O)N1CCN(c2ncnc3c2nnn3-c2cccc(OC)c2)CC1,.,i
COc1ccc(Cl)cc1C(=O)NCc1ccsc1,i,i
SMILES,GIRK2 activator,AMPAR-TARP mod
COc1ccc(CCNC(=O)COc2ccc(C(C)C)c(C)c2)cc1OC,i,+
CCOc1ccc(N2C(=O)/C(=C/c3ccc4c(c3)OCO4)SC2=S)cc1,.,i
CCS(=O)(=O)NCC1(c2cccs2)CCOCC1,i,+
COc1ccccc1CNC(=O)c1cc(-c2ccc(Cl)cc2)oc1C,i,.
CCCS(=O)(=O)N1CCCc2cc(NC(=O)NCCCc3ccccc3)ccc21,i,+
COc1ccc(S(=O)(=O)CCCC(=O)Nc2nc3ccc([N+](=O)[O-])cc3s2)cc1,i,+
COc1ccc(S(=O)(=O)CC(=O)Nc2nc3c(s2)COc2ccccc2-3)cc1,i,i
Cn1c(=O)c2c(nc(N3CCOCC3)n2Cc2ccc(F)cc2)n(C)c1=O,.,i
NC(=O)CSc1nc(-c2ccccc2)c(NC(=O)c2c(F)cccc2F)s1,i,i
CCOC(=O)CCn1c(=O)c2c(nc3n(-c4ccc(C)cc4)c(C)cn23)n(C)c1=O,.,i
COc1cccc(C(=O)Nc2ccc3c(c2)CCCN3C(C)=O)c1,.,i
O=C1CN(c2ccccc2NC(=O)c2ccc[nH]c2=O)CCN1,i,i
O=S(=O)(Nc1cccc(C(F)(F)F)c1)c1c(Cl)cccc1Cl,i,+
Cc1cc(-c2nnc(NC(=O)c3cccc(C(F)(F)F)c3)o2)nn1C,i,i
CCCCCNC(=O)CCCOc1ccc(C)cc1C,i,+
CCOc1ccccc1NC(=O)CSc1nnnn1-c1cccc(C)c1,i,+!
O=C(CCS(=O)(=O)c1ccccc1)N(CCN1CCOCC1)c1nc2c(F)cccc2s1,i,i
CCNc1cc(NCCNC(=O)c2ncccn2)nc(C)n1,i,+
CCOc1ccc(-c2ccc(=O)n(CC(=O)N3CCCCC3)n2)cc1,i,i
Cc1ccc(C)c(Cn2nc(-c3ccc(Cl)cc3)ccc2=O)c1,i,i
COc1nn(C)cc1C(=O)Nc1ccc2c(c1)N(C(=O)c1ccco1)CC2,i,+

# High-throughput results from PubChem BioAssay.
